Experimental findings from ChEMBL document CHEMBL1201862, “PubChem BioAssay data set” (2004) are described below.

A word on the IC90: it is the point of the concentration-response curve where the effect stands at 90%.

A short description of this test: M. tuberculosis growth inhibition, dose response, 7H9 media, purified and synthesized compounds, set 4 (AID 504857). It is filed as functional.

Measured potencies and affinities stand elsewhere.

Consider `Nc1c(C(=O)NC2CCCCC2)nsc1C(=O)OCC(=O)NC1CCCCC1`, for which the IC90 is > 71.1 µM (active).
